# Measured values: PubChem BioAssay (EPA / NIEHS)
# Active and inactive are the calls of the source. How the source made its calls: active means hit-call score of the fitted dose curve at least 0.9, where 1 is the maximum; inactive means score below 0.9.
# Experiment: ATG_MRE_CIS: Attagene CIS-FACTORIAL HepG2 Assay for human Metal Responsive Element (MRE) (AID 2282954)
# Details: HepG2 MRE cis-reporter transcription, Attagene multiplex; actives raise or lower the signal
# Procedure: ATG_CIS is a cell-based, multiplexed-readout assay that uses HepG2, a human liver cell line, with measurements taken at 24 hours after chemical dosing in a 24-well plate.ATG_MRE_CIS is one of 52 assay component(s) measured or calculated from the ATG_CIS assay. It is designed to make measurements of mRNA induction, a form of inducible reporter, as detected with fluorescence intensity signals by Reverse transcription polymerase chain reaction (RT-PCR) and Capillary electrophoresis technology.Data from the assay component ATG_MRE_CIS was analyzed into 1 assay endpoint. This assay endpoint, ATG_MRE_CIS, was analyzed with bidirectional fitting relative to DMSO as the negative control and baseline of activity. Using a type of inducible reporter, measures of mRNA for gain or loss-of-signal activity can be used to understand the reporter gene at the transcription factor-level as they relate to the gene MTF1. Furthermore, this assay endpoint can be referred to as a primary readout, because this assay has produced multiple assay endpoints where this one serves a reporter gene function. To generalize the intended target to other relatable targets, this assay endpoint is annotated to the dna binding intended target family, where the subfamily is zinc finger.
# Human liver HepG2 cells are transiently transfected with multiple reporter transcription units (MRTUs) in 6-well plates using FuGene 6 reagent (Roche; 3 ml FuGene/1 mg DNA). The MRTU constructs are regulated by a cis-regulating element (promoter). […] A major difference between the CIS and TRANS system is that in CIS activities of endogenous TFs are measured, whereas the TRANS assay evaluates changes in activities of exogenous, chimeric NR-Gal4 proteins. […] At the end of 24 hour incubation, total RNA was isolated using TriZol reagent (Invitrogen). The isolated RNA is then reverse-transcribed using oligo(dT) primer and Mo-MLV reverse transcriptase (Invitrogen) with DNAse I (Ambion) treatment for 30 min. The one-tenth of the produced cDNA was amplified by PCR using Taq DNA polymerase (Invitrogen) and two reporter sequence-specific primers. The PCR products were fluorescently labeled by primer extension with 6-arboxyfluorescein (6-FAM) 5'-labeled reporter sequence-specific primer (2 min at 95 C, 20 s at 68 C and 10 min at 72 C) and these products were digested with 5U of HpaI (New England Biolabs) for 2h at 37 C. The fragments were purified using Qiaquick PCR columns (Qiagen), analyzed on an ABI 3130xL genetic analyzer (Applied Biosystems) with peak positions identified by using a set of X-rhodamine (ROX)-labeled MapMarker1000 molecular weight standards (BioVentures). The raw capillary electrophoresis data was processed using Attagraph software (Attagene).
Compound,outcome,AC50
CC(C)C(=O)C(C)C,inactive,
NC(=O)N=NC(N)=O,inactive,
O=C(Nc1ccccc1)c1ccccc1O,inactive,
CCOC(=O)NNc1nncc2ccccc12,inactive,
CCCCCC/C=C/C=O,inactive,
CCCCNc1ccc(NCCCC)c2c1C(=O)c1ccccc1C2=O,inactive,
O=C(O)CCCCCCCCCC(=O)O,inactive,
CC1(C)[C@H]2CC[C@]1(C)C(=O)C2,inactive,
CCOC(=O)[C@H](C)O,inactive,
C=C1C2CCC(C2)C1(C)C (stereo not given),inactive,
COC(=O)c1cc(Cl)ccc1[N+](=O)[O-],inactive,
O=S(=O)(O)CC(O)CCl (stereo not given),inactive,
CCC(Cc1ccccc1)(C(=O)c1ccc(N2CCOCC2)cc1)N(C)C (stereo not given),,52.7 µM (active)
O=C(O)CC(C(=O)O)C(CC(=O)O)C(=O)O (stereo not given),inactive,
C[Si](C)(C)O[Si](O)(O)O,inactive,
CCCOCCOCCOCCO,inactive,
C=C[Si](OC(C)=O)(OC(C)=O)OC(C)=O,inactive,
C=C[Si](C)(C)O[Si](C)(C)C=C,inactive,
CCCCOCCOC(=O)COc1nc(Cl)c(Cl)cc1Cl,inactive,
COc1c2ccoc2cc2oc(=O)ccc12,inactive,

Compound,outcome,AC50
Cc1ccc2oc(=O)ccc2c1,inactive,
c1ccc2c(c1)ccc1ncccc12,inactive,
Cn1c(=O)[nH]c2ncn(C)c2c1=O,inactive,
COC(=O)c1ccc2cc(C(=O)OC)ccc2c1,inactive,
CCCCCc1ccc(Cl)cc1,inactive,
CC/C=C\CCOC(=O)CCCCC,inactive,
CCCCCCCCCCCCCCCC(=O)OCC,inactive,
CC(C)(C)C(=O)C=Cc1ccc(Cl)cc1,,34 µM (active)
CC(=O)Oc1ccc(C)cc1,inactive,
Cc1cnc(NC(=O)C2=C(O)c3ccccc3S(=O)(=O)N2C)s1,inactive,
O=c1c2ccccc2oc2ccccc12,inactive,
CCCCC(CC)COC(=O)c1ccccc1 (stereo not given),inactive,
Cc1ccc(C(C)(C)C)cc1,inactive,
CC1OC1C1CCC2(C)OC2C1 (stereo not given),inactive,
O=S(=O)(O)c1cc(S(=O)(=O)O)c2ccc3c(S(=O)(=O)O)cc(S(=O)(=O)O)c4ccc1c2c43,inactive,
CCCCCCCCCCCSCC(=O)O,,106 µM (active)
COCc1c(C(C)C)nc(C(C)C)c(/C=C/[C@@H](O)C[C@@H](O)CC(=O)O)c1-c1ccc(F)cc1,,12.4 µM (active)
C=C(C)C(=O)OCC(C)C,inactive,
O=c1c2ccccc2nnn1CCl,inactive,
CCOc1nc(F)cc2nc(S(=O)(=O)Nc3c(Cl)cccc3C(=O)OC)nn12,inactive,
